Source: PubChem BioAssay AID504339 (National Center for Advancing Translational Sciences (NCATS), 2011)
In all, about 390,000 compounds went through this assay and about 17,000 (4.4%) were called active. Where a call stands in place of a potency, no number is given. Another 8% or so got no clear call; they are omitted. The sample holds actives, similar compounds and a random draw of the others, so the mix is not that of the screen. A number with no mark means an inactive call. The call rests on the fitted dose curve; in most records, active means well fitted inhibition curve with a large enough effect; inconclusive means small, poorly fitted or top-dose-only effect; inactive means no such curve, though single readings can be large or run the other way.

These compounds were tested against Lysine-specific demethylase 4A (Homo sapiens) (UniProt O75164) (assay: qHTS Assay for Inhibitors of JMJD2A-Tudor Domain). Conditions: AlphaScreen JMJD2A-Tudor / H3K4me3 peptide binding; series mostly up to 114 µM.
Further: nearly all actives have a fitted effect of over 50% in size.
Potency means the concentration at half of the fitted maximal effect.

Lysine-specific demethylase 4A (Homo sapiens), sequence (O75164 whole entry, looked up, the tested form may be a part): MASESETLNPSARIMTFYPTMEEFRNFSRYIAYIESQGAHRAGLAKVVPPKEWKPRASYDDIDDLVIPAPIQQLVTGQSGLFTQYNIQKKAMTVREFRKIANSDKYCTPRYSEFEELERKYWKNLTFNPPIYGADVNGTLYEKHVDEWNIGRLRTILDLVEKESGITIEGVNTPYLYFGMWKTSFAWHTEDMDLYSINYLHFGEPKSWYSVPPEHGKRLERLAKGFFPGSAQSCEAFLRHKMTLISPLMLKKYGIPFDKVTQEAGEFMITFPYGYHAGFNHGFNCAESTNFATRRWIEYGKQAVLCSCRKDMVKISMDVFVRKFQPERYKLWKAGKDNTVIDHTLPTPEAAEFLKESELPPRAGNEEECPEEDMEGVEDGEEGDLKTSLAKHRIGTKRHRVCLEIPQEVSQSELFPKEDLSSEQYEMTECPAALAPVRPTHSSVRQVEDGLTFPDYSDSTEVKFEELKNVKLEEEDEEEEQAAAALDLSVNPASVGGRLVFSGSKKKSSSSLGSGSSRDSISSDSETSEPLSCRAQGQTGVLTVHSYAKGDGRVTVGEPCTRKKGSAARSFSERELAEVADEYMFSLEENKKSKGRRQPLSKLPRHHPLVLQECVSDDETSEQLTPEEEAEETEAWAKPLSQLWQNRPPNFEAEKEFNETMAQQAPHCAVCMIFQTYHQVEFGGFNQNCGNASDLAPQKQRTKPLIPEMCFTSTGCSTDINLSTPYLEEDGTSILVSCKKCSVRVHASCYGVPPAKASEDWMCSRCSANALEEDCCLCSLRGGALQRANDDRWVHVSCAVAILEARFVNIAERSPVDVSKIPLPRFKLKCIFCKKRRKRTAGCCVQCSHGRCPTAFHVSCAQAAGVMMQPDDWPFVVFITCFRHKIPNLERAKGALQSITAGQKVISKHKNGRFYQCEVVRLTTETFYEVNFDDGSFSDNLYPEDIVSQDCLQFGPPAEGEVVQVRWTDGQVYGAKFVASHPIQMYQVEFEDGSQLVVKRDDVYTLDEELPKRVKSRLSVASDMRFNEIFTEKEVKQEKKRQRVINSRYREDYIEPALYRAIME

| SMILES | Potency | activity change, negative = inhibition |
| --- | --- | --- |
| COc1ccc2c(CNCCc3ccccc3C)c(C(=O)O)n(Cc3ccccc3C)c2c1 | inactive |  |
| COc1ccc(-n2c(C)csc2=S)cc1 | inactive |  |
| CC(=O)N=c1ncn(CC(COC(C)=O)OC(C)=O)c2nc[nH]c12 (stereo unspecified) | inactive |  |
| Fc1ccccc1/C=N/n1c(-c2cccnc2)n[nH]c1=S | 3.98 µM (active) |  |
| Clc1ccc(CSc2nncn3c2cc2occc23)cc1 | 39.8 µM (active) |  |
| CCN(CC)c1ccc(/C=N/Nc2nc(C)cc(C)n2)c(O)c1 | 50.1 µM (active) |  |
| CCN(CC)CCn1c2c(c(SCC(=O)Nc3nc4ccccc4s3)nc1=O)CCCC2 | inactive |  |
| CCOC(=O)c1ccc(NC(=O)C2CC(=O)N(c3ccc(C(C)C)cc3)C2)cc1 (stereo unspecified) | inactive |  |
| COc1cc(Nc2nc(-c3ccc(OC)c(OC)c3)nc3ccccc23)cc(OC)c1 | inactive |  |
| CCOC(=O)c1c(N)n(-c2cccc(C)c2C)c2nc3ccccc3nc12 | inactive |  |
| C#CCOCCOCCOCCNc1nc(N2CCN(C(=O)C([C@@H](C)O)n3cc([C@@H](N)CCCCN)nn3)CC2)nc(N2CCN(C(=O)[C@H](CCCCN)n3cc(CN)nn3)CC2)n1 (stereo partly specified) | 79.4 µM (active) |  |
| COc1cccc(C(=O)NC(=O)Nc2ccc(-c3cc(C(F)(F)F)nn3-c3ccccc3)cc2)c1 | inactive |  |
| COc1ccc(CNC(=O)CN(Cc2ccc(Cl)cc2)S(C)(=O)=O)cc1 | inactive |  |
| CCC(=O)N1CCc2cc(Br)cc(S(=O)(=O)NCc3ccc(Cl)cc3)c21 | inactive |  |
| Brc1nc2ncnc(NCc3ccco3)c2[nH]1 |  | -4.62% [at 57.1 µM] |
| O=C(Nc1ccc(N2CCOCC2)cc1)c1ccc2c(c1)OCO2 | 20 µM (active) |  |

| SMILES | Potency | activity change, negative = inhibition |
| --- | --- | --- |
| CCOc1cc(/C=C2\C(=N)N3N=C(C)SC3=NC2=O)ccc1OCCOc1ccccc1 | inactive |  |
| CCc1ccc(NC(=O)CN2CCSc3ccc(S(=O)(=O)N4CCCC4)cc32)cc1 | inactive |  |
| S=c1[nH]nc(NCCc2ccccc2)s1 | 2.51 µM (active) |  |
| CCOC(=O)c1ccc(NC(=O)Cn2c(=O)n(-c3ccc(C)cc3)c(=O)c3c2cnn3C)cc1 | inactive |  |
| CCOC(=O)C1CCCN(CC(=O)Nc2cc(C)c3c(=O)oc4ccccc4c3n2)C1 (stereo unspecified) | inactive |  |
| CCS(=O)(=O)c1nc(S(=O)(=O)c2ccc(C)cc2)c(NCc2ccc(Cl)cc2)s1 | inactive |  |
| COc1ccc(CNC(=O)CSc2n[nH]c(N)n2)cc1OC | inactive |  |
| COc1ccc(NC(=O)c2ccc3nc(CCc4ccccc4)oc3c2)c(OC)c1 | inactive |  |
| CCOc1ccc(/C=C(/C#N)c2nnc(N3CCOCC3)n2-c2ccccc2)cc1OC | inactive |  |
| O=C1C(F)N([S+](=O)([O-])c2ccc3c(c2)OCCO3)CCN1[S+](=O)([O-])c1c(F)cccc1F (stereo unspecified) | inactive |  |
| COc1ccc(-c2cc(C(=O)N(C)CC(=O)Nc3ccccc3Cl)c3ccccc3n2)cc1OC | inactive |  |
| COc1ccccc1CNC(=O)c1ccccc1NC(=O)c1nsc2ccccc12 | inactive |  |
| COc1ccc(-n2c(=O)c3sc4ccccc4c3n(CC(=O)Nc3cccc(C)c3)c2=O)cc1 | inactive |  |
| Cc1ccc(-n2nnnc2CNC(=O)c2ccccc2C)cc1C | inactive |  |
| CCc1cccc(OC2OC(CO)C(O)C(O)C2NC(C)=O)c1 (stereo unspecified) | inactive |  |
